Bioassay records: PubChem, National Center for Advancing Translational Sciences (NCATS)
Hits are enriched below; roughly 6% of the tested compounds scored in any of these assays.
D1 antagonist: blocks dopamine activation of the human D1 receptor; actives 3.2% (n = 360,000); activity change, negative = inhibition, % at 10 µM; HEK293 TREx D1 cells, calcium flux, dopamine EC80; stronger effect = lower value; AID 504652; in the data active = activity change below about -30%
Target sequence (P21728 whole entry, looked up): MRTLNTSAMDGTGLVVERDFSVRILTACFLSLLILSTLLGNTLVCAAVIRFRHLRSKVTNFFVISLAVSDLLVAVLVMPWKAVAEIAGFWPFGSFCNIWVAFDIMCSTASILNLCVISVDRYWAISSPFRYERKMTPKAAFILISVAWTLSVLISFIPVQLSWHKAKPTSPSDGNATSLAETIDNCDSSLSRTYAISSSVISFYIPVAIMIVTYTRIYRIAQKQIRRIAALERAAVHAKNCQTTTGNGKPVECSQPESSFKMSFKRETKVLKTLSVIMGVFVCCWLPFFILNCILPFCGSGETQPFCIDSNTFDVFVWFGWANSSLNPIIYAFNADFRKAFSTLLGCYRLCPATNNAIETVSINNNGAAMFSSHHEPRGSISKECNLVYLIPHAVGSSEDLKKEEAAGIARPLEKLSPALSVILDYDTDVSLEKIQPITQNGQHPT
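Compound effects on dopamine-evoked calcium signalling were measured in tetracycline-induced HEK293 Trex D1 cells. Dopamine at EC80 followed a 180 s compound pre-read, and fluorescence was tracked kinetically for 180 s more.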
D1 potentiator: potentiators of human D1 dopamine receptor; P21728; HEK293 TREx D1 cells, calcium flux, dopamine EC20 potentiation; potentiation, % at 10 µM; actives 0.036% (n = 360,000); in the data active = potentiation above about 30%
D1 ag: human D1 receptor agonism | P21728 | HEK293 T-REx D1 cells, calcium flux, agonist mode | activation, % at 2 µM | actives 1% (n = 360,000); in the data active = activation above about 30%
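Inducible HEK293 T-REx D1 cells, force-coupled to calcium signalling, were plated at 4000 cells/well with tetracycline and held overnight at 30 C. After no-wash calcium dye loading, compound-evoked calcium rise over 180 s flagged agonists.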
DRD3 antagonist: blocks the human D3 dopamine receptor | max response, negative = inhibition, % | AID 652054 | actives 2.5% (n = 360,000) | D3R cells, DiscoveRx beta-arrestin luminescence, antagonist mode; stronger effect = lower value | P35462; in the data active = max response below about -50%; inconclusive = no clear call, values can overlap the other calls
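Cells plated overnight at 1500 cells/well, then exposed to library compounds with dopamine controls for 90 minutes at 37 degrees C. DiscoveRx reagent added for 30–60 minutes at room temperature; luminescence read, quantitative HTS format.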
DRD3 agonist: agonists of human D3 dopamine receptor | D3R DiscoveRx beta-arrestin cells, luminescence, 90 min | max activation, % | P35462 | AID 652048 | actives 0.58% (n = 410,000); in the data active = max activation above about 30%
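Cells at 1500/well, incubated overnight, then treated with pinned compounds (dopamine as control) for 90 min at 37 degrees C. DiscoveRx reagent added for 30 - 60 minutes at room temperature; luminescence read.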
Of the large screens only hits and unclear results are named; the others gave an inactive call.

Cc1cccc(NC(=S)NC2CCSc3ccccc32)c1 (centres undefined)	D1 antagonist -33
CCCCOC(=O)c1ccc(NC(=O)/C(C#N)=C/c2ccc(C)o2)cc1	none (no result: DRD3 antagonist)
O=C(CCNC(=O)C1CCN(S(=O)(=O)c2ccc(F)cc2)CC1)NCc1ccccc1Cl	none
CC(C)(C)OC(=O)CNC(=O)c1[nH]cnc1C(=O)NCC(=O)OCc1ccccc1	DRD3 agonist 71
COc1ccc2c(c1)CCCC21NC(=O)N(CC(=O)NC(=O)NCc2ccccc2)C1=O (centres undefined)	none
CCOc1ccc(C(=O)Cc2ccc3oc(C(=O)O)cc3c2)c(O)c1	DRD3 antagonist -62
O=C(CCC(=O)OCc1ccc(C(=O)Oc2ccc(Cl)cc2)cc1)Nc1ccccc1	none
C/C(=N\NC(=O)CSCc1ccccc1Cl)c1cc(O)ccc1O	D1 antagonist -36.5
COc1ccccc1NC(=O)CN1C(=O)CC(C)S(=O)(=O)c2ccccc21 (centres undefined)	none
O=C(O)c1ccc2c(c1)C(=O)N(C(Cc1ccccc1)C(=O)O)C2=O (centres undefined)	none
O=C(/C=C/c1ccccc1)CCN1CCCCC1	DRD3 antagonist -87.7 (no result: D1 antagonist, D1 potentiator, D1 ag)
CCN1C(=O)C(Cc2nc3ccccc3c(=O)n2-c2ccccc2)c2ccccc21 (centres undefined)	D1 antagonist -54
C[C@@H]1CN([C@@H](C)CO)C(=O)CCCn2nncc2CO[C@H]1CN(C)S(=O)(=O)c1ccc(Oc2ccccc2)nc1	none (no result: D1 antagonist, D1 potentiator, D1 ag)
Oc1cccc(NC(=S)N=Nc2c(O)[nH]c3ccccc23)c1	D1 antagonist -31
CCOC(=O)C(=Cc1ccc(Br)cc1)C(=O)OCC	DRD3 antagonist -107.9
CCOc1ccc(CNC(=O)CN2N=C(c3ccccc3)CCC2=O)cc1OC	DRD3 agonist 49.5 (no result: DRD3 antagonist)
O=C(NCCN1CCN(Cc2ccccc2)CC1)C1CC(=O)N(C2CCCC2)C1 (centres undefined)	none
O=C1C2CCCN2C(=O)N1CCN1CCN(c2cccc(C(F)(F)F)c2)CC1 (centres undefined)	none (no result: D1 antagonist, D1 potentiator, D1 ag)
CN(c1ccccc1)S(=O)(=O)c1cccc(NC(=O)C2CCCO2)c1 (centres undefined)	none (no result: D1 antagonist, D1 potentiator, D1 ag)
O=C(CCc1ccccc1)N1CCN(c2ccccc2F)CC1	none
CCOC(=O)/C(=C\C=C1/Sc2cc(OCC)c(OCC)cc2N1CC)C(C)=O	D1 antagonist -43, D1 ag 329
CCOC(=O)c1c(NC(C)=O)c2c3c(sc2n1Cc1nc(-c2cccc(Cl)c2)oc1C)CCCC3	D1 antagonist -37 (no result: DRD3 antagonist)
O=C(CNC(=O)C1CCCCC1)Nc1ccccc1Cl	D1 antagonist -93
CCN1/C(=C/C(C)=O)Sc2ccc(OC)cc21	none
Cc1ccccc1C(=O)Nc1ccc(-c2nc3ccc(C(=O)c4ccccc4)cc3[nH]2)cc1	D1 antagonist -42
O=C(NCCCN1CCC(Cc2ccccc2)CC1)c1ccc(CS(=O)c2ccccc2Cl)o1 (centres undefined)	DRD3 antagonist -108 (no result: D1 antagonist, D1 potentiator, D1 ag)
Cc1ccc(NS(=O)(=O)c2ccc(NC(=O)C3CCCO3)cc2)cc1 (centres undefined)	D1 ag 39
Cc1cccc(/C=N/c2sc3c(c2C(=O)OC(C)(C)C)CCN(C)C3)c1O	none
Oc1ccc(N=Nc2nc(-c3ccccc3)c(-c3ccccc3)[nH]2)cc1	DRD3 antagonist -53.0
Cn1c(-c2cccc(Br)c2)cnc1NCc1cccnc1	DRD3 antagonist -59.6
Cc1ccc(S(=O)(=O)c2nc(-c3ccccc3Cl)oc2NCCCN2CCOCC2)cc1	DRD3 antagonist -53.3
Cc1cc(C)cc(NC(=O)Cn2c(C)cc(C)c(C#N)c2=O)c1	none (no result: DRD3 antagonist)
O=C(Cn1cc(S(=O)(=O)Cc2ccc(F)cc2)c2ccccc21)NCc1ccccc1Cl	D1 ag 35.7 (no result: DRD3 antagonist)
COc1ccc(-n2cnc3cc(NS(=O)(=O)c4ccc(C)cc4)ccc32)cc1	none (no result: DRD3 antagonist, DRD3 agonist)
CSc1cccc(N2CC(C(=O)Nc3ccccc3N3CCCC3)CC2=O)c1 (centres undefined)	D1 antagonist -32
O=C(c1ccco1)N1CCCC(N2CCN(c3cccc(C(F)(F)F)c3)CC2)C1 (centres undefined)	DRD3 antagonist -65
CCOC(=O)C1(C)CCN1C(=O)c1cccc(Cl)c1 (centres undefined)	DRD3 agonist 48.5 (no result: D1 antagonist, D1 potentiator, D1 ag)
CC(C)OCCCN(C)C1CCN(S(=O)(=O)c2ccc(-c3cc(C(F)(F)F)no3)s2)CC1	DRD3 antagonist -84.2
O=C(CN1C(=O)C(=O)N(C2CCCC2)C1=O)Nc1ccc(F)cc1F	none
CCOC(=O)N1CCC(NC(=O)c2cnn(-c3ccc(C)cc3)c2-n2cccc2)CC1	none (no result: DRD3 antagonist)
CCOC(=O)CSc1nc2sc3c(c2c(=O)n1-c1ccccc1)CCN(C(C)C)C3	none
Cc1cc(C)cc(OCC(=O)Nc2ccc(-c3nc4ccccc4o3)cc2)c1	D1 antagonist -32 (no result: DRD3 antagonist)
COc1ccccc1N/C(=N/c1nc(C)cc(C)n1)NC(C)=O	none (no result: DRD3 antagonist, DRD3 agonist)
COc1ccc(CN2CCC(C)CC2)cc1OCc1ccccc1	DRD3 antagonist -89
CCN1CCN(c2sc(S(C)(=O)=O)nc2S(=O)(=O)c2ccc(C)cc2)CC1	none
CC(NC(=O)/C(C#N)=C/c1ccc([N+](=O)[O-])o1)c1ccccc1 (centres undefined)	DRD3 antagonist -96
COc1ccccc1-c1nn2c(=O)cc(CN3CCN(S(=O)(=O)c4ccc(C)cc4)CC3)nc2s1	none (no result: DRD3 antagonist)
Cc1cc(-c2ccc(C)c(S(=O)(=O)Nc3cc(C)on3)c2)on1	none
Cc1cccc2cc(COC(=O)c3cccnc3)c(=O)[nH]c12	none
Cc1ccc(C)c2sc(NC(=O)c3ccc(N4CCCCC4)c([N+](=O)[O-])c3)nc12	DRD3 antagonist -59.1
Cn1c2ccccc2c(=O)c2c(=O)n(C3CCCCCC3)c(C3CCCCC3)nc21	D1 ag 121
O=C(/C=C/c1ccc2c(c1)OCO2)NCCSCc1cccc(Cl)c1	D1 antagonist -31, DRD3 antagonist inconclusive
CCN(CC)C(=O)Cn1nnc2sc(-c3ccccc3)cc2c1=O	none (no result: DRD3 antagonist)
Cc1oc2ccc(NS(=O)(=O)c3cccc4cccnc34)cc2c1C(=O)OC(C)C	none
O=C(Nc1ccccc1)Nc1cc([N+](=O)[O-])ccc1F	none
CCOC(=O)C1CC(c2ccccc2)=NN1c1ccccc1 (centres undefined)	none (no result: D1 antagonist, D1 potentiator, D1 ag)
COC(=O)c1ccccc1NC(=O)CCc1c(C)nc2c(c(C)nn2-c2ccccc2)c1C	none (no result: DRD3 antagonist)
COc1ccc(-c2[nH]ncc2/C=N/NC(=O)c2cccc([N+](=O)[O-])c2)cc1OC	none
COc1ccc(NC(=O)c2cccc(N3C(=O)C4C5C=CC(C6CC56)C4C3=O)c2)c(OC)c1 (centres undefined)	D1 antagonist -38.7
O=C(NC1CCN(Cc2ccccc2)CC1)c1cccc(OC(F)F)c1	D1 antagonist -32.5, DRD3 antagonist -54.9
Cc1cc(C)nc(/N=C(\N)Nc2cccc(OCc3ccccc3)c2)n1	D1 antagonist -55, D1 ag 66
CCc1ccccc1NC(=O)Nc1cccs1	none
